Laboratory results as given in the supplement of paper PMC6288085.
Counter-ions that a name gives are not always drawn. ± gives the uncertainty stated by the source.

Each compound was assayed on Caenorhabditis elegans N2 (assay: food intake (mean delta OD600 / animal over 72 h) with 50 uM loxapine co-treatment (OD600 units per animal); higher = more food eaten (less suppression of loxapine-induced hyperphagia)). Conditions: first compound 33 µM, loxapine concentration 50 µM.
Protocol: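 C. elegans N2 adults (FUDR-sterilised, day 1) in 96-well plates fed gamma-irradiated bacteria. Each library drug (MedChemExpress FDA-approved library) at 33 uM was combined with loxapine at 50 uM. Food intake was measured as bacterial clearance: the change in OD600 from day 1 to 72 h, normalised per animal (mean over 14-21 wells of about 10-12 worms). Drugs flagged for bacterial lysis or sickness were excluded by the authors.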

`CN1CCCC(n2nc(Cc3ccc(Cl)cc3)c3ccccc3c2=O)CC1` (stereo not given) [azelastine (hydrochloride)] + CN1CCN(C2=Nc3ccccc3Oc3ccc(Cl)cc32)CC1 [loxapine] and `CN(C)CCOC(c1ccccc1)c1ccccc1.Cn1c(=O)c2[nH]c(Cl)nc2n(C)c1=O` [dimenhydrinate] + CN1CCN(C2=Nc3ccccc3Oc3ccc(Cl)cc32)CC1 [loxapine] are within error of each other in food intake: 0.0226 ± 0.0035 for the first, 0.0239 ± 0.0029 for the second.

`NC12CC3CC(CC(C3)C1)C2` [amantadine (hydrochloride)] + CN1CCN(C2=Nc3ccccc3Oc3ccc(Cl)cc32)CC1 [loxapine] and `C1CCN2C[C@@H]3C[C@@H](CN4CCCC[C@@H]34)[C@H]2C1` [(-)-sparteine (sulfate pentahydrate)] + CN1CCN(C2=Nc3ccccc3Oc3ccc(Cl)cc32)CC1 [loxapine] are within error of each other in food intake: 0.0253 ± 0.003 for the first, 0.0235 ± 0.0013 for the second.

`O=NN(CCCl)C(=O)NC1CCCCC1` [Lomustine] + CN1CCN(C2=Nc3ccccc3Oc3ccc(Cl)cc32)CC1 [loxapine] and `O=C1CCc2cc(OCCCCc3nnnn3C3CCCCC3)ccc2N1` [cilostazol] + CN1CCN(C2=Nc3ccccc3Oc3ccc(Cl)cc32)CC1 [loxapine] are within error of each other in food intake: 0.0248 ± 0.0039 for the first, 0.0227 ± 0.0031 for the second.

`CC(C)Cc1ccc(C(C)C(=O)O)cc1` (stereo not given) [ibuprofen] + CN1CCN(C2=Nc3ccccc3Oc3ccc(Cl)cc32)CC1 [loxapine] and `CC(C(=O)O)c1ccc2c(c1)CC(=O)c1ccccc1S2` (stereo not given) [zaltoprofen] + CN1CCN(C2=Nc3ccccc3Oc3ccc(Cl)cc32)CC1 [loxapine] are within error of each other in food intake: 0.0222 ± 0.0021 for the first, 0.0216 ± 0.0032 for the second.

`COc1ccc(CCN(C)CCCN2CCc3cc(OC)c(OC)cc3CC2=O)cc1OC` [zatebradine] + CN1CCN(C2=Nc3ccccc3Oc3ccc(Cl)cc32)CC1 [loxapine] and `COc1cc(OC)c(C(=O)CCCN2CCCC2)c(OC)c1` [buflomedil (hydrochloride)] + CN1CCN(C2=Nc3ccccc3Oc3ccc(Cl)cc32)CC1 [loxapine] are within error of each other in food intake: 0.0232 ± 0.0027 for the first, 0.0222 ± 0.0028 for the second.

`O=C([O-])c1ccccc1O.[Na+]` [sodium salicylate] + CN1CCN(C2=Nc3ccccc3Oc3ccc(Cl)cc32)CC1 [loxapine] and `NS(=O)(=O)c1ccc(C(=O)O)cc1` [carzenide] + CN1CCN(C2=Nc3ccccc3Oc3ccc(Cl)cc32)CC1 [loxapine] are within error of each other in food intake: 0.0224 ± 0.0057 for the first, 0.0251 ± 0.0067 for the second.

`CN(C)[C@@H]1C(O)=C(C(N)=O)C(=O)[C@@]2(O)C(O)=C3C(=O)c4c(O)cccc4[C@@](C)(O)[C@H]3C[C@@H]12` [Tetracycline (hydrochloride)] + CN1CCN(C2=Nc3ccccc3Oc3ccc(Cl)cc32)CC1 [loxapine] and `Cc1cccc(-c2nn3c(c2-c2ccnc4ccc(C(N)=O)cc24)CCC3)n1` + CN1CCN(C2=Nc3ccccc3Oc3ccc(Cl)cc32)CC1 [loxapine] are within error of each other in food intake: 0.0228 ± 0.0038 for the first, 0.0252 ± 0.0052 for the second.

`Cc1nc(C(=O)NCC(=O)O)c(O)c2ccc(Oc3ccccc3)cc12` + CN1CCN(C2=Nc3ccccc3Oc3ccc(Cl)cc32)CC1 [loxapine] and `O=C(O)COC(=O)Cc1ccccc1Nc1c(Cl)cccc1Cl` [aceclofenac] + CN1CCN(C2=Nc3ccccc3Oc3ccc(Cl)cc32)CC1 [loxapine] are within error of each other in food intake: 0.0228 ± 0.0037 for the first, 0.0221 ± 0.0083 for the second.

`CN(Cc1cnc2nc(N)nc(N)c2n1)c1ccc(C(=O)N[C@@H](CCC(=O)O)C(=O)O)cc1` [methotrexate] + CN1CCN(C2=Nc3ccccc3Oc3ccc(Cl)cc32)CC1 [loxapine] and `CC(=O)OCC(CCn1cnc2cnc(N)nc21)COC(C)=O` [famciclovir] + CN1CCN(C2=Nc3ccccc3Oc3ccc(Cl)cc32)CC1 [loxapine] are within error of each other in food intake: 0.0222 ± 0.0022 for the first, 0.0236 ± 0.0029 for the second.

`N=C(N)c1ccc(OCCCCCOc2ccc(C(=N)N)cc2)cc1` [pentamidine (isethionate)] + CN1CCN(C2=Nc3ccccc3Oc3ccc(Cl)cc32)CC1 [loxapine] and `CCc1ccc(CCOc2ccc(CC3SC(=O)NC3=O)cc2)nc1` (stereo not given) [pioglitazone (hydrochloride)] + CN1CCN(C2=Nc3ccccc3Oc3ccc(Cl)cc32)CC1 [loxapine] are within error of each other in food intake: 0.0232 ± 0.0025 for the first, 0.0215 ± 0.0041 for the second.

`Cc1ccc(Nc2nccc(N(C)c3ccc4c(C)n(C)nc4c3)n2)cc1S(N)(=O)=O` [pazopanib (hydrochloride)] + CN1CCN(C2=Nc3ccccc3Oc3ccc(Cl)cc32)CC1 [loxapine] and `CCOC(=O)c1c(CSc2ccccc2)n(C)c2cc(Br)c(O)c(CN(C)C)c12` [arbidol (hydrochloride)] + CN1CCN(C2=Nc3ccccc3Oc3ccc(Cl)cc32)CC1 [loxapine] are within error of each other in food intake: 0.0206 ± 0.0053 for the first, 0.0227 ± 0.0057 for the second.

`Nc1nc(/C(=C/CC(=O)O)C(=O)N[C@@H]2C(=O)N3C(C(=O)O)=CCS[C@H]23)cs1` [ceftibuten (dihydrate)] + CN1CCN(C2=Nc3ccccc3Oc3ccc(Cl)cc32)CC1 [loxapine] and `CO/N=C(\C(=O)N[C@@H]1C(=O)N2C(C(=O)O)=C(CSC(=O)c3ccco3)CS[C@H]12)c1csc(N)n1` [ceftiofur (sodium)] + CN1CCN(C2=Nc3ccccc3Oc3ccc(Cl)cc32)CC1 [loxapine] are within error of each other in food intake: 0.0192 ± 0.0055 for the first, 0.0225 ± 0.0037 for the second.

`CC[C@@H]([C@H](C)O)n1ncn(-c2ccc(N3CCN(c4ccc(OC[C@@H]5CO[C@@](Cn6cncn6)(c6ccc(F)cc6F)C5)cc4)CC3)cc2)c1=O` [Posaconazole] + CN1CCN(C2=Nc3ccccc3Oc3ccc(Cl)cc32)CC1 [loxapine] and `Cc1cccc(C)c1OCC(=O)N[C@@H](Cc1ccccc1)[C@@H](O)C[C@H](Cc1ccccc1)NC(=O)[C@H](C(C)C)N1CCCNC1=O` [lopinavir] + CN1CCN(C2=Nc3ccccc3Oc3ccc(Cl)cc32)CC1 [loxapine] are within error of each other in food intake: 0.023 ± 0.0056 for the first, 0.0209 ± 0.0084 for the second.

`CC[C@H]1OC(=O)[C@H](C)[C@@H](O[C@H]2C[C@@](C)(OC)[C@@H](O)[C@H](C)O2)[C@H](C)[C@@H](O[C@@H]2O[C@H](C)C[C@H](N(C)C)[C@H]2O)[C@](C)(O)C[C@@H](C)[C@@H]2N[C@@H](COCCOC)O[C@H]([C@H]2C)[C@]1(C)O` [dirithromycin] + CN1CCN(C2=Nc3ccccc3Oc3ccc(Cl)cc32)CC1 [loxapine] and `C#Cc1cccc(Nc2ncnc3cc(OCCOC)c(OCCOC)cc23)c1` [Erlotinib] + CN1CCN(C2=Nc3ccccc3Oc3ccc(Cl)cc32)CC1 [loxapine] are within error of each other in food intake: 0.0208 ± 0.0079 for the first, 0.0212 ± 0.0034 for the second.

`O=C(O)C1=C(CSc2nnnn2CS(=O)(=O)O)CS[C@@H]2[C@H](NC(=O)[C@H](O)c3ccccc3)C(=O)N12` [cefonicid (sodium)] + CN1CCN(C2=Nc3ccccc3Oc3ccc(Cl)cc32)CC1 [loxapine] and `COC(=O)Nc1nc2cc([S+]([O-])c3ccccc3)ccc2[nH]1` (stereo not given) [oxfendazole] + CN1CCN(C2=Nc3ccccc3Oc3ccc(Cl)cc32)CC1 [loxapine] are within error of each other in food intake: 0.0217 ± 0.018 for the first, 0.0214 ± 0.0037 for the second.

`CC(C)NCC(O)COc1ccc(CCOCC2CC2)cc1` (stereo not given) [betaxolol (hydrochloride)] + CN1CCN(C2=Nc3ccccc3Oc3ccc(Cl)cc32)CC1 [loxapine] and `CCOc1ccc(NC(C)=O)cc1` [phenacetin] + CN1CCN(C2=Nc3ccccc3Oc3ccc(Cl)cc32)CC1 [loxapine] are within error of each other in food intake: 0.025 ± 0.003 for the first, 0.0226 ± 0.0036 for the second.

`CCN(CC)C(=O)c1cccc(C)c1` + CN1CCN(C2=Nc3ccccc3Oc3ccc(Cl)cc32)CC1 [loxapine] and `NNC(=O)c1ccncc1` [isoniazid] + CN1CCN(C2=Nc3ccccc3Oc3ccc(Cl)cc32)CC1 [loxapine] are within error of each other in food intake: 0.023 ± 0.0029 for the first, 0.0217 ± 0.0032 for the second.

`NNc1nncc2ccccc12` [hydralazine (hydrochloride)] + CN1CCN(C2=Nc3ccccc3Oc3ccc(Cl)cc32)CC1 [loxapine] and `N=C(N)NC(=N)NCCc1ccccc1` [Phenformin (hydrochloride)] + CN1CCN(C2=Nc3ccccc3Oc3ccc(Cl)cc32)CC1 [loxapine] are within error of each other in food intake: 0.022 ± 0.017 for the first, 0.0236 ± 0.0019 for the second.

Going from `CCCS(=O)(=O)Nc1ccc(F)c(C(=O)c2c[nH]c3ncc(-c4ccc(Cl)cc4)cc23)c1F` [vemurafenib] + CN1CCN(C2=Nc3ccccc3Oc3ccc(Cl)cc32)CC1 [loxapine] to `CCc1c2c(nc3ccc(OC(=O)N4CCC(N5CCCCC5)CC4)cc13)-c1cc3c(c(=O)n1C2)COC(=O)[C@]3(O)CC` [Irinotecan] + CN1CCN(C2=Nc3ccccc3Oc3ccc(Cl)cc32)CC1 [loxapine], the food intake rises from 0.012 ± 0.0047 to 0.022 ± 0.003.

`NC(=O)c1ncn([C@@H]2O[C@H](CO)[C@@H](O)[C@H]2O)n1` [ribavirin] + CN1CCN(C2=Nc3ccccc3Oc3ccc(Cl)cc32)CC1 [loxapine] and `S=c1nc[nH]c2nc[nH]c12` [6-Mercaptopurine] + CN1CCN(C2=Nc3ccccc3Oc3ccc(Cl)cc32)CC1 [loxapine] are within error of each other in food intake: 0.0212 ± 0.0037 for the first, 0.0218 ± 0.0028 for the second.
